# Screening results as filed in PubChem BioAssay.
# RPL19A-GFP yeast – alters RPL19A-GFP fluorescence in TOR pathway yeast screen. S. cerevisiae RPL19A-GFP strain, flow cytometry, 3 h; stronger effect = lower value. percent response vs DMSO, % at 10 µM. hit rate 0.3% among 330,000;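 active means percent response vs DMSO below 50%; inconclusive means fewer than 70 events counted for the yeast strain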;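 further: median channel GFP fluorescence of the barcoded RPL19A-GFP strain; ratio of sample median GFP to plate DMSO average so 100% = DMSO; lower means less RPL19A-GFP as with rapamycin TOR inhibition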
# MEP2 TOR yeast – alters MEP2-GFP fluorescence in TOR pathway yeast screen | S. cerevisiae MEP2-GFP strain, flow cytometry GFP, 3 h; 100% = DMSO control level | GFP response vs DMSO, % at 10 µM | hit rate 0.51% among 330,000;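 active means GFP response versus DMSO above a set limit, roughly screen mean plus 3 SD, cut at about 180% in these data; inconclusive means fewer than 70 cells counted for a yeast strain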;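 further: median GFP fluorescence of the barcode-gated MEP2-GFP cells per well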
# Myeloid diff 2 – myeloid differentiation induction. ER-HoxA9 myeloid progenitors, lysozyme-GFP differentiation, flow cytometry. calls only at 10 µM. hit rate 1% among 360,000;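 active means normalized GFP-positive differentiation at or above the plate's own cutoff, the solvent-only control mean plus 3 SD; inconclusive means no clear call, values can overlap the other calls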;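 further: cells exposed to compound for four days before flow analysis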
# AGP1-GFP MLPCN – yeast TOR pathway AGP1-GFP modulation; S. cerevisiae AGP1-GFP multiplex flow cytometry, 3 h; GFP as percent of DMSO wells; hit rate 0.02% among 320,000; GFP response vs DMSO, % at 10 µM; AID 2066;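 active means GFP response relative to DMSO above a set limit, near screen average plus 3 SD, cut at about 150% in these data; inconclusive means fewer than 70 cells counted for the yeast strain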;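 further: median GFP channel fluorescence of the gated AGP1 strain per well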
# CIT2-GFP yeast – alters CIT2-GFP fluorescence in TOR pathway yeast screen; S. cerevisiae CIT2-GFP strain, flow cytometry, 3 h; 100 means same as DMSO wells; GFP response vs DMSO, % at 10 µM; hit rate 0.065% among 320,000;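 active means GFP response relative to DMSO above a set limit, near the screen mean plus 3 SD, cut at about 150% in these data; inconclusive means Fewer than 70 cells measured for a yeast strain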;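 further: ratio of well median GFP fluorescence to mean of DMSO wells on the plate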
# LAP4 TOR yeast – alters LAP4-GFP fluorescence in TOR pathway yeast screen; S. cerevisiae LAP4-GFP multiplex, flow cytometry GFP, 3 h; median GFP as percent of DMSO wells; GFP response vs DMSO, % at 10 µM; hit rate 0.34% among 320,000; AID 2023;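 active means GFP response vs DMSO above a set limit, about the screen mean plus 3 SD, cut at about 150% in these data; inconclusive means under 70 cell events counted for the yeast strain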
# Active calls of the source: *; i = inactive; ? = inconclusive; . = not tested or not shown; + = active, no number; ! = a repeat was not active; [ ] = another dose, or the depositor's remark. In the library only some 1.8% were active in any assay of this set; here they are far more common.
SMILES,RPL19A-GFP yeast,MEP2 TOR yeast,Myeloid diff 2,AGP1-GFP MLPCN,CIT2-GFP yeast,LAP4 TOR yeast
COc1cccc(C(C(=O)NCC2CCCO2)N(C(=O)Cn2nnc3ccccc32)c2ccc(NC(C)=O)cc2)c1 (configuration not stated),54,204*[may fluoresce violet],i,?,?,78
Cc1cc(NC(=O)CSc2nnc(-c3ccncc3)n2C)n(-c2ccccc2)n1,101,98,+,105,98,109
COc1ccccc1/C=C/c1nc(S(=O)(=O)c2ccccc2)c(N(C)C)o1,99,98,i,95,105,101
Cc1ccc(C(=O)N2CCN(c3ccccc3F)CC2)cc1NC1=NC2CS(=O)(=O)CC2S1 (configuration not stated),40*[may fluoresce violet],256*[may fluoresce violet],i,?,?,118
N=c1c(C(=O)NCc2ccc(F)cc2)cc2c(=O)n3ccccc3nc2n1CC1CCCO1 (configuration not stated),77,256*[may fluoresce violet],i,.,?,103
CCOc1ccccc1NC(=O)Nc1cccc(NC(C)=O)c1,96,100,i,93,98,90
Cc1noc(/C=C/c2ccc(-c3ccccc3Cl)o2)c1[N+](=O)[O-],101,104,+,105,105,107
COc1ccc(CC(=O)NCCc2ccc(S(N)(=O)=O)cc2)cc1,100,102,i,109,105,91
COc1cc(CNc2ccc(S(N)(=O)=O)cc2)ccc1OCc1ccccc1F,.,.,i,.,.,.
CC(C)C[C@H](N)C(=O)N1CCC(C(=O)N[C@H](C(=O)NC(C)c2ccccc2)C(C)C)CC1 (some centres not stated),15*[may fluoresce violet],247*[may fluoresce violet],i,?,?,77
Cc1ccc(-c2nc(SCC(=O)NCC3CCCO3)c(-c3ccccc3)[nH]2)cc1 (configuration not stated),96,96,+,103,106,98
Cc1ccc(/C=C/C(O)=C2/C(=O)N(C)C3(C)CC2c2ccccc2O3)cc1 (configuration not stated),100,104,i,101,103,106
CN1C[C@@H]2[C@@H]3C(=O)N(C)C(=O)[C@@H]3[C@](Cc3ccccc3)(C1=O)N2C(=O)c1ccccc1,.,.,+,.,.,.
CCCSc1ccc(-c2nn(-c3ccccc3)cc2/C=C(/C#N)C(=O)N2CCOCC2)cc1,99,106,i,102,101,102
O=C(CCC(F)(F)F)N1CCC(CO)(CCc2ccccc2)CC1,102,103,i,152*,99,89
CCN(CC)c1ccc(/C=C(\C#N)C(N)=S)cc1,89,118,+,86,100,138
CC(C)(C)C(=O)/C=c1\[nH]c(=O)/c(=C\c2ccccc2F)s1,91,215*[may fluoresce violet],.,17,?,84
Clc1ccc(OCCSc2nnnn2C2CCCCC2)cc1,57,236*[may fluoresce violet],i,.,?,102
CCN1CCN(CCCNC(=O)c2ccc(NC(=O)C3=CSCCO3)cc2)CC1,102,106,i,106,101,104
CN1C(=S)N(c2cccnc2)C(=O)/C1=C\c1ccc(C(C)(C)C)cc1,100,103,i,88,82,133
O=C(O)c1cccc(S(=O)(=O)Nc2ccccc2Cc2ccccc2)c1,53,265*[may fluoresce violet],i,20,?,96
CC(C)Oc1ccc(S(=O)(=O)N2CCOCC2)cc1NC(=O)C1CCC1,101,99,i,109,99,94
CCOc1ccc(Nc2nc(N(C)c3ccccc3)nc(N)c2[N+](=O)[O-])cc1,63,199*,i,28,102,94
CCCNC(=O)COC(=O)c1ccc(Cl)c(S(=O)(=O)N2CCCC2)c1,103,103,i,107,111,108
C=CCOc1ccccc1CN(C(=O)CCl)c1ccc2c(c1)OCO2,101,107,+,105,103,116
SMILES,RPL19A-GFP yeast,MEP2 TOR yeast,Myeloid diff 2,AGP1-GFP MLPCN,CIT2-GFP yeast,LAP4 TOR yeast
Cn1c(/C=C/c2ccc([N+](=O)[O-])o2)nc2ccccc2c1=O,126,248*[may fluoresce green],.,90,180*[may fluoresce green],.
COc1cc2c(cc1OC)-c1cc(OCCN3CCOCC3)nc(=O)n1CC2,103,110,+,105,99,104
CCN1/C(=C/C=C2/SC(=Nc3cccc4ncccc34)N(C)C2=O)Sc2ccccc21,.,.,+,.,.,.
COc1ccc(CC(=O)NCCN2CCOCC2)cc1,99,107,i,98,96,104
Cc1ccc(N(C)C(=O)C2CCN(S(=O)(=O)c3ccc4c(c3)oc(=O)n4C)CC2)cc1,99,92,i,99,94,97
CCOC(=O)C1CCCN(C(=S)Nc2cccc(Cl)c2C)C1 (configuration not stated),100,103,i,105,104,93
O=C1Cc2cc(S(=O)(=O)N3CCN(c4ccc(O)cc4)CC3)ccc2N1,.,.,i,.,.,.
COc1ccc(Nc2nc3cc(C)ccc3cc2C#N)cc1,106,112,+,104,101,107
COC(=O)N/N=C/c1ccc([N+](=O)[O-])s1,103,113,+,101,105,113
COc1ccc(CN2CCN(C(=O)CCC(=O)Nc3nnc(C(F)(F)F)s3)CC2)cc1F,101,106,i,100,101,95
CCc1noc(C)c1C(=O)Nc1nc2c(C)cccc2s1,93,98,i,95,77,150
Cc1ccccc1C(=O)N/N=C1/SCC(=O)N1Cc1ccc2c(c1)OCO2,104,111,i,97,100,112
Cc1ccc(C(=O)Nc2ccc(S(=O)(=O)NC3=NCCCCC3)cc2)c(C)c1,94,91,i,100,96,96
CCCCNC(=O)n1c(SC)nc2ccccc21,53,379*[may fluoresce violet],i,12,?,119
Cc1nn(Cc2ccccc2)c(C)c1CNC(=O)[C@H](C)N=C1NS(=O)(=O)c2ccccc21,93,93,i,90,87,87
Cc1c(C(=O)N2CCN(Cc3nccn3C)CC2)oc2c(F)cccc12,.,.,i,.,.,.
CCOc1ccc(NC(=S)N(CCc2c(C)[nH]c3ccc(C)cc23)Cc2ccncc2)cc1,98,97,+,100,100,96
CCc1ccc(/C(C)=N\Nc2ccc([N+](=O)[O-])cc2)cc1,99,95,+,92,92,99
CCOC(=O)/C(C#N)=C\c1ccc(N2CCN(C/C=C/c3ccccc3)CC2)cc1,90,104,+,88,89,92
